Mtb FBA inh – inhibits M. tuberculosis FBA enzyme. P9WQA3. purified M. tuberculosis FBA, fluorescence read-out. inhibition, % at 1 µM. 360,000 tested, 2.3% active. AID 588726; in the data active means inhibition above about 27%;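 further: 0% = vehicle and 100% = reference inhibitor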
Target sequence (P9WQA3 whole entry, looked up): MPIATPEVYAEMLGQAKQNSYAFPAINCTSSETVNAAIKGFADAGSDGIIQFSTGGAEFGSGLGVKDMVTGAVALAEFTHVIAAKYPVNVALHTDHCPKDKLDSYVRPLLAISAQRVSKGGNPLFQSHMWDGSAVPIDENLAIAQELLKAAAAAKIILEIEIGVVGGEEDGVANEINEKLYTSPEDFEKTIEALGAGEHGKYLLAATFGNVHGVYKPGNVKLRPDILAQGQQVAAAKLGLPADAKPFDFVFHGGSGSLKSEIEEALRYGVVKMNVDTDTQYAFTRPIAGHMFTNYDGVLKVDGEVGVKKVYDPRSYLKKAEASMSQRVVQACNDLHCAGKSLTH
GDH-TPI inh – counter-screen for M. tuberculosis FBA inhibitors: GDH-TPI coupled enzymes. 360,000 tested, 1.2% active. inhibition, % at 4.8 µM. GDH-TPI coupled enzyme counterscreen, NADH absorbance; in the data active means inhibition above about 30%;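 further: 0% = DMSO wells and 100% = wells lacking the enzyme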
BoNT-A LC inh2 – inhibitors of Botulinum neurotoxin A light chain protease. inhibition, % at 10 µM. multiplex microsphere protease substrate cleavage, flow cytometry. 360,000 tested, 0.17% active. AID 588499; further: plate controls were buffer without enzyme for full effect and enzyme alone for no effect
Bead autofluor – counter-screen for toxin protease inhibitors: compound fluorescence; compound autofluorescence counterscreen, microsphere flow cytometry; hits give high values; fluorescence intensity (test concentration not listed); 360,000 tested, 3.1% active; in the data active means fluorescence intensity above about 16000; inconclusive means no clear call, values can overlap the other calls
Anthrax LF prot – inhibitors of Bacillus anthracis lethal factor protease; multiplex microsphere protease cleavage assay, LF; P15917; inhibition, % at 10 µM; 360,000 tested, 0.12% active; AID 588501; further: plate controls were buffer without enzyme for full effect and enzyme alone for no effect
BoNT-F LC inh – BoNT F light chain protease inhibition; inhibition, % at 10 µM; AID 588497; 360,000 tested, 0.22% active; Multiplex microsphere protease cleavage assay, flow cytometry; in the data active means inhibition above about 35%, passing the limit was not always enough; inconclusive means no clear call, values can overlap the other calls; further: plate controls were buffer without enzyme for full effect and enzyme alone for no effect
* hit, by the source's call; ? = inconclusive; . = no result given; + = active, no number. Compounds with a hit are over-represented: about 6.6% of the library has one in this group of screens. Unless noted, no stated cut-off is given here; in the data, active means inhibition above about 30%; inconclusive means no clear call, values can overlap the other calls; inactive means below that.

SMILES	Mtb FBA inh	GDH-TPI inh	BoNT-A LC inh2	Bead autofluor	Anthrax LF prot	BoNT-F LC inh
CCOC(=O)c1sc(=S)n(-c2ccc(F)c(F)c2)c1N	-1	12	-5	21634*	0	-4
Cn1cnnc1SC1CCCCC1NS(=O)(=O)c1ccc(Cl)cc1 (configuration not stated)	1	2	0	10149	2	-2
COCCn1c(C)cc2c(c1=O)C(c1ccccc1F)C(C#N)=C(N)O2 (configuration not stated)	3	5	1	20039*	0	0
COc1ccc(-c2cn3c(C)c(C(=O)Nc4ccncc4)sc3n2)cc1	-3	14	0	5751	-6	-5
CCC(=O)NC1=C(Cl)C(=O)C(NC(=O)CC)=C(Cl)C1=O	-1	13	1	3286	-4	13
CC(COc1cccc2ccccc12)CN1CCN(C)CC1 (configuration not stated)	4	2	-2	24009*	-2	-6
COc1cccc(CN(C(=O)COc2ccccc2[N+](=O)[O-])C2CCS(=O)(=O)C2)c1 (configuration not stated)	4	1	1	4380	-1	0
CCc1cc(C(=O)NC2CCCN(Cc3ccccc3F)C2)n(C)n1 (configuration not stated)	-1	-7	-1	5389	3	-2
COc1cc(OC)cc(C(=O)N2CCC(N3CCCCCC3)CC2)c1	2	-6	-4	19182*	-1	-7
COc1cc2oc3cc(C)oc(=O)c3c2cc1OC	142*	19	-11	4373	-17	?
C=CCn1c(-c2ccccc2)nc(=S)c2c1CCCC2	4	-5	4	3894	14	16
Cc1cc(C)nc(SCC(=O)Nc2ccc(S(=O)(=O)N3CCCCC3)cc2)n1	0	5	1	16364*	-1	1
COCc1cc(=O)n2[nH]c(C)c(-c3ccc(Cl)cc3)c2n1	135*	8	0	3643	-4	-2
COc1ccc2c(c1)oc(=O)c1cc(OC)ccc12	138*	-1	0	4843	2	-3
CCC(=O)NC1(C(F)(F)F)C(=O)Nc2c1c(=O)n(C)c(=O)n2C (configuration not stated)	0	5	0	23514*	-2	0
O=C(CCN1C(=O)/C(=C/c2cccs2)SC1=S)Nc1ccc(C(=O)O)c(O)c1	-10	6	-1	6555	0	-1
CCC(N=c1cc(-c2ccc(OC)c(OC)c2)oc2ccc(C)cc12)C(=O)O (configuration not stated)	10	28	0	1913	-1	-4
COc1cccc(CNCC(=O)NC(=O)NC2CCCC2)c1	-1	-4	0	3421	-3	10
CC(C)CNC(=O)c1noc2c1CCCC2	2	-3	0	5071	2	-1
O=C(Nc1ccnn1C1CCN(CCCC2CCCC2)CC1)c1ccccc1Cl	1	2	-4	6624	-6	2
Cc1ccc(C(=O)N/N=C\c2ccccn2)cn1	-2	-1	?	4456	-6	?
O=[N+]([O-])c1ccccc1C(=Nc1ccccc1)c1c(O)cc(O)cc1O	0	32*	0	3381	-11	4
O=C(Nc1ccc(-c2nc3cc(Cl)ccc3o2)cc1)C1CCCO1 (configuration not stated)	4	11	-2	4560	-8	-16
CC(OC(=O)C1CC1)C(=O)Nc1cc(C(F)(F)F)ccc1Cl (configuration not stated)	-3	-9	0	4193	0	-4
Cc1ccc(S(=O)(=O)N2CCCC(C(=O)NCCC3=CCCCC3)C2)cc1 (configuration not stated)	-2	-6	-1	21132*	-1	-2
SMILES	Mtb FBA inh	GDH-TPI inh	BoNT-A LC inh2	Bead autofluor	Anthrax LF prot	BoNT-F LC inh
O=C1C(c2ccc(F)cc2)N(Cc2ccc3c(c2)OCO3)C(=O)CN1C1CCCCC1 (configuration not stated)	2	-6	-1	20863*	-6	-1
O=C(Nc1cccc(F)c1)C1CCCN(S(=O)(=O)c2cnc[nH]2)C1 (configuration not stated)	-1	2	0	5688	0	0
COc1ccc(OC)c(-c2cc(C(=O)Nc3ccc(F)cc3F)no2)c1	0	10	0	4025	-1	1
CC1=Nc2ccccc2/C1=C\c1nc(-c2ccc(C(F)(F)F)cc2)oc1O	1	5	10	17953*	6	-47
COc1cc(/C=C2/CC/C(=C/c3ccc(O)c(OC)c3)C2=O)ccc1O	-9	39*	14	3855	-5	-20
CCOC(=O)C1(CCCc2ccccc2)CCN(C(=O)c2n[nH]c(CC)c2C)CC1	-2	-14	0	3657	-2	-9
CCCCCCSc1ccc([C@@H]2[C@H]3C(=O)N(CC)C(=O)[C@H]3[C@]3(C(=O)OC)CCCN23)cc1	1	0	-1	5108	-7	1
COC(=O)Nc1sc2c(c1C(=O)NC1CC1)CCCCCC2	-3	10	0	16545*	-2	0

Compound activity from PubChem.
